Several values for one entry are separate records, joined by “and”; a condition that tells them apart may be missing. Equal values may be shown once. For part of these data: Potency and affinity values are given separately. Activity calls are given as the source filed them.
What was measured:
[1] = Ebola virus entry assay, green fluorescence channel
[2] = Ebola virus entry assay, ratio channel readout
[3] = Ebola virus entry assay, blue channel fluorescence
[4] = Ebola virus entry assay, ratio channel
[5] = Ebola virus entry assay, reporter ratio channel; AC50: Channel type: primary unless noted; outcome: Channel type: primary unless noted
[6] = Ebola virus entry cell assay, ratio channel
[7] = Ebola virus entry assay, green channel fluorescence
[8] = Ebola virus entry assay, blue channel fluorescence; remark: listed apart in the source
[9] = Ebola virus entry assay, blue channel (ratio component)
[10] = Ebola virus entry reporter assay, green channel fluorescence

## CC(C)NCC(O)COc1ccc(CCOCC2CC2)cc1 (stereo unspecified)
[1]
  outcome: inactive
[2]
  outcome: inactive
[3]
  AC50: 14.1 µM (active)
[4]
  AC50: 11.2 µM (active)
[5]
  AC50: 11.2 µM (active)
[6]
  AC50: 15.8 µM (active)

## O[C@@H](c1cc(C(F)(F)F)nc2c(C(F)(F)F)cccc12)[C@H]1CCCCN1
[1]
  outcome: inactive
[2]
  AC50: 5.63 µM (active)
[3]
  AC50: 1.58 µM (active)
[4]
  AC50: 1.58 µM (active)
[5]
  AC50: 1.58 µM (active)
[6]
  AC50: 5.62 µM (active)

## OCCN1CCN(CCCN2c3ccccc3Sc3ccc(Cl)cc32)CC1
[1]
  outcome: inactive
[2]
  AC50: 5.63 µM (active)
[3]
  AC50: 2.82 µM (active)
[4]
  AC50: 2.24 µM (active)
[5]
  AC50: 2.24 µM (active)
[6]
  AC50: 5.62 µM (active)

## C[C@@H](O[C@H]1OCCN(Cc2n[nH]c(=O)[nH]2)[C@H]1c1ccc(F)cc1)c1cc(C(F)(F)F)cc(C(F)(F)F)c1
[1]
  outcome: inactive
[2]
  outcome: inactive
[3]
  AC50: 28.2 µM (active)
[4]
  AC50: 28.2 µM (active)
[5]
  AC50: 28.2 µM (active)
[6]
  outcome: inactive

## CC(CN1c2ccccc2Sc2ccccc21)N(C)C (stereo unspecified)
[1]
  outcome: inactive
[2]
  outcome: inactive
[3]
  AC50: 39.8 µM (active)
[4]
  AC50: 31.6 µM (active)
[5]
  AC50: 31.6 µM (active)
[6]
  AC50: 20 µM (active)

## Cc1ccc(-c2cc(C(F)(F)F)nn2-c2ccc(S(N)(=O)=O)cc2)cc1
[1]
  outcome: inactive
[2]
  outcome: inactive
[3]
  AC50: 39.8 µM (active)
[4]
  outcome: inactive
[5]
  AC50: 39.8 µM (active)
[6]
  AC50: 11.2 µM (active)

## CN(C)C(=O)C(CCN1CCC(O)(c2ccc(Cl)cc2)CC1)(c1ccccc1)c1ccccc1
[1]
  outcome: inactive
[2]
  outcome: inactive
[3]
  AC50: 3.16 µM (active)
[4]
  AC50: 2.51 µM (active)
[5]
  AC50: 2.51 µM (active)
[6]
  AC50: 11.2 µM (active)

## CNCC[C@H](Oc1cccc2ccccc12)c1cccs1
[1]
  outcome: inactive
[2]
  outcome: inactive
[3]
  AC50: 6.31 µM (active)
[4]
  AC50: 3.55 µM (active)
[5]
  AC50: 3.55 µM (active)
[6]
  AC50: 10 µM (active)

## CCN(CC)C(=S)SSC(=S)N(CC)CC
[1]
  outcome: inactive
[2]
  outcome: inactive
[3]
  AC50: 7.08 µM (active)
[4]
  AC50: 7.94 µM (active) and 22.4 µM (active)
[5]
  AC50: 7.94 µM (active) and 22.4 µM (active)
[6]
  outcome: inactive

## CN(C)CC/C=C1\c2ccccc2COc2ccccc21
[1]
  outcome: inactive
[2]
  outcome: inactive
[3]
  AC50: 20 µM (active)
[4]
  AC50: 14.1 µM (active)
[5]
  AC50: 14.1 µM (active)
[6]
  AC50: 25.1 µM (active)

## CN1CCC[C@@H]1CCO[C@](C)(c1ccccc1)c1ccc(Cl)cc1
[1]
  outcome: inactive
[2]
  AC50: 3.17 µM (active)
[3]
  AC50: 1.78 µM (active)
[4]
  AC50: 1.41 µM (active)
[5]
  AC50: 1.41 µM (active)
[6]
  AC50: 3.16 µM (active)

## COc1ccc([C@@H]2Sc3ccccc3N(CCN(C)C)C(=O)[C@@H]2OC(C)=O)cc1
[1]
  outcome: inactive
[2]
  outcome: inactive
[3]
  AC50: 28.2 µM (active)
[4]
  AC50: 25.1 µM (active)
[5]
  AC50: 25.1 µM (active)
[6]
  outcome: inactive

## OC(CCN1CCCC1)(c1ccccc1)C1CCCCC1 (stereo unspecified)
[1]
  outcome: inactive
[2]
  outcome: inactive
[3]
  AC50: 25.1 µM (active)
[4]
  AC50: 20 µM (active)
[5]
  AC50: 20 µM (active)
[6]
  AC50: 20 µM (active)

## COc1cc2nc(N3CCN(C(=O)C4COc5ccccc5O4)CC3)nc(N)c2cc1OC (stereo unspecified)
[1]
  outcome: inactive
[2]
  outcome: inactive
[3]
  AC50: 15.8 µM (active)
[4]
  AC50: 15.8 µM (active)
[5]
  AC50: 15.8 µM (active)
[6]
  outcome: inactive

## CCCCc1oc2ccc(NS(C)(=O)=O)cc2c1C(=O)c1ccc(OCCCN(CCCC)CCCC)cc1
[1]
  outcome: inactive
[2]
  outcome: inactive
[3]
  AC50: 0.891 µM (active)
[4]
  AC50: 0.891 µM (active)
[5]
  outcome: inactive [Channel type: confirmation]
[6]
  AC50: 3.16 µM (active)

## CCC(=O)O[C@H]1[C@H](O[C@@H]2[C@@H](C)[C@H](O[C@H]3C[C@@](C)(OC)[C@@H](O)[C@H](C)O3)[C@@H](C)C(=O)O[C@H](CC)[C@@](C)(O)[C@H](O)[C@@H](C)C(=O)[C@H](C)C[C@@]2(C)O)O[C@H](C)C[C@@H]1N(C)C
[1]
  outcome: inactive
[2]
  outcome: inactive
[3]
  AC50: 14.1 µM (active)
[4]
  AC50: 11.2 µM (active)
[5]
  AC50: 11.2 µM (active)
[6]
  outcome: inactive

## CO[C@]12CC[C@@]3(C[C@@H]1[C@](C)(O)C(C)(C)C)[C@@H]1Cc4ccc(O)c5c4[C@@]3(CCN1CC1CC1)[C@H]2O5
[1]
  outcome: inactive
[2]
  outcome: inactive
[3]
  AC50: 5.62 µM (active)
[4]
  AC50: 3.16 µM (active)
[5]
  AC50: 3.16 µM (active)
[6]
  outcome: inactive

## CC[C@]1(O)C[C@@H]2CN(CCc3c([nH]c4ccccc34)[C@@](C(=O)OC)(c3cc4c(cc3OC)N(C)[C@H]3[C@@](O)(C(=O)OC)[C@H](OC(C)=O)[C@]5(CC)C=CCN6CC[C@]43[C@@H]65)C2)C1
[1]
  outcome: inactive
[2]
  outcome: inactive
[3]
  AC50: 0.794 µM (active)
[4]
  AC50: 1 µM (active) and 891 nM (active)
[5]
  AC50: 1 µM (active) and 891 nM (active)
[6]
  AC50: 0.01 µM (active)

## CCCSc1ccc2nc(NC(=O)OC)[nH]c2c1
[1]
  outcome: inactive
[2]
  outcome: inactive
[3]
  AC50: 3.16 µM (active)
[4]
  AC50: 3.98 µM (active)
[5]
  outcome: inactive [Channel type: confirmation]
[6]
  AC50: 8.91 µM (active)

## CN(C)c1cc(NC(=O)CNC(C)(C)C)c(O)c2c1C[C@@H]1C[C@H]3[C@H](N(C)C)C(=O)C(C(N)=O)=C(O)[C@@]3(O)C(=O)C1=C2O
[1]
  outcome: inactive
[2]
  outcome: inactive
[3]
  AC50: 8.91 µM (active)
[4]
  AC50: 8.91 µM (active)
[5]
  AC50: 8.91 µM (active)
[6]
  outcome: inactive

## C[C@@H](NCCCc1cccc(C(F)(F)F)c1)c1cccc2ccccc12
[1]
  outcome: inactive
[2]
  outcome: inactive
[3]
  AC50: 3.98 µM (active)
[4]
  AC50: 3.55 µM (active)
[5]
  AC50: 3.55 µM (active)
[6]
  AC50: 12.6 µM (active)

## CC(N)C12CC3CC(CC(C3)C1)C2 (stereo unspecified)
[1]
  outcome: inactive
[2]
  outcome: inactive
[3]
  AC50: 28.2 µM (active)
[4]
  AC50: 28.2 µM (active)
[5]
  AC50: 28.2 µM (active)
[6]
  outcome: inactive

## CNCCCN1c2ccccc2CCc2ccccc21
[1]
  outcome: inactive
[2]
  outcome: inactive
[3]
  AC50: 10 µM (active)
[4]
  AC50: 7.94 µM (active)
[5]
  AC50: 7.94 µM (active)
[6]
  AC50: 15.8 µM (active)

## CS(=O)(=O)CCNCc1ccc(-c2ccc3ncnc(Nc4ccc(OCc5cccc(F)c5)c(Cl)c4)c3c2)o1
[1]
  outcome: inactive
[2]
  outcome: inactive
[3]
  AC50: 3.55 µM (active)
[4]
  AC50: 3.98 µM (active)
[5]
  AC50: 3.98 µM (active)
[6]
  outcome: inactive

## COC(=O)C1=C(C)NC(C)=C(C(=O)OCC(C)C)C1c1ccccc1[N+](=O)[O-] (stereo unspecified)
[1]
  outcome: inactive
[2]
  outcome: inactive
[3]
  AC50: 28.2 µM (active)
[4]
  AC50: 17.8 µM (active)
[5]
  AC50: 17.8 µM (active)
[6]
  outcome: inactive

## OCCN1CCN(CCCN2c3ccccc3Sc3ccc(C(F)(F)F)cc32)CC1
[1]
  outcome: inactive
[2]
  outcome: inactive
[3]
  AC50: 3.55 µM (active)
[4]
  AC50: 3.16 µM (active)
[5]
  AC50: 3.16 µM (active)
[6]
  AC50: 8.91 µM (active)

## NC(=O)C(c1ccccc1)(c1ccccc1)[C@@H]1CCN(CCc2ccc3c(c2)CCO3)C1
[1]
  outcome: inactive
[2]
  outcome: inactive
[3]
  AC50: 39.8 µM (active)
[4]
  AC50: 31.6 µM (active)
[5]
  AC50: 31.6 µM (active)
[6]
  outcome: inactive

## CC(CN(C)C)CN1c2ccccc2CCc2ccccc21 (stereo unspecified)
[1]
  outcome: inactive
[2]
  AC50: 14.1 µM (active)
[3]
  AC50: 7.94 µM (active)
[4]
  AC50: 6.31 µM (active)
[5]
  AC50: 6.31 µM (active)
[6]
  AC50: 14.1 µM (active)

## Cc1ccccc1C(OCCN(C)C)c1ccccc1 (stereo unspecified)
[1]
  outcome: inactive
[2]
  outcome: inactive
[3]
  AC50: 7.94 µM (active)
[4]
  AC50: 8.91 µM (active)
[5]
  AC50: 8.91 µM (active)
[6]
  AC50: 8.91 µM (active)

## CSc1ccc2c(c1)N(CCC1CCCCN1C)c1ccccc1S2 (stereo unspecified)
[1]
  outcome: inactive
[2]
  outcome: inactive
[3]
  AC50: 3.55 µM (active)
[4]
  AC50: 3.16 µM (active)
[5]
  AC50: 3.16 µM (active)
[6]
  AC50: 6.31 µM (active)

## COc1cc(NC(C)CCCN)c2ncccc2c1 (stereo unspecified)
[1]
  outcome: inactive
[2]
  outcome: inactive
[3]
  AC50: 5.01 µM (active)
[4]
  AC50: 3.55 µM (active)
[5]
  AC50: 3.55 µM (active)
[6]
  outcome: inactive

## CN(C)CCC=C1c2ccccc2C=Cc2ccccc21
[1]
  outcome: inactive
[2]
  outcome: inactive
[3]
  AC50: 11.2 µM (active)
[4]
  AC50: 10 µM (active)
[5]
  AC50: 10 µM (active)
[6]
  AC50: 12.6 µM (active)

## Cc1ccc(O)c([C@H](CCN(C(C)C)C(C)C)c2ccccc2)c1
[1]
  outcome: inactive
[2]
  outcome: inactive
[3]
  AC50: 14.1 µM (active)
[4]
  AC50: 12.6 µM (active)
[5]
  AC50: 12.6 µM (active)
[6]
  AC50: 11.2 µM (active)

## O=C1N=C(O)CN1/N=C/c1ccc(-c2ccc([N+](=O)[O-])cc2)o1
[1]
  outcome: inactive
[2]
  outcome: inactive
[3]
  outcome: inactive
[7]
  outcome: inactive
[8]
  outcome: inactive
[5]
  outcome: inactive
[9]
  outcome: inactive
[6]
  outcome: inactive

## CCN1CCN(C(=O)N[C@@H](C(=O)N[C@@H]2C(=O)N3C(C(=O)O)=C(CSc4nnnn4C)CS[C@H]23)c2ccc(O)cc2)C(=O)C1=O
[1]
  outcome: inactive
[2]
  outcome: inactive
[3]
  outcome: inactive
[7]
  outcome: inactive
[8]
  outcome: inactive
[5]
  outcome: inactive
[9]
  outcome: inactive
[6]
  outcome: inactive

## CCCCC1=NC2(CCCC2)C(=O)N1Cc1ccc(-c2ccccc2-c2nn[nH]n2)cc1
[1]
  outcome: inactive
[2]
  outcome: inactive
[3]
  outcome: inactive
[7]
  outcome: inactive
[8]
  outcome: inactive
[5]
  outcome: inactive
[9]
  outcome: inactive
[10]
  outcome: inactive
[6]
  outcome: inactive

## Cc1nc(-c2ccc(OCC(C)C)c(C#N)c2)sc1C(=O)O
[1]
  outcome: inactive
[2]
  outcome: inactive
[3]
  outcome: inactive
[8]
  outcome: inactive
[5]
  outcome: inactive
[9]
  outcome: inactive
[10]
  outcome: inactive
[6]
  outcome: inactive
